# Screening data from PubChem BioAssay.
# CYP2C9 inhib: blockers of cytochrome P450 2C9 activity – biochemical, luminescence, ADME assay, primary screen; inhibition, % at 5 µM; 96,000 compounds, 20% hits; P11712; CYP2C9 Supersomes, luciferin-H conversion;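 active means blocking of liver enzyme CYP2C9 beyond about 50% at 5 µM, limit read from the data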
# CYP2C19 inhib: blockers of cytochrome P450 2C19 activity – biochemical, luminescence, ADME assay, primary screen; CYP2C19 Supersomes, luciferin-H EGE luminescence, 30 min; inhibition, % at 5 µM; 96,000 compounds, 21% hits; AID 778, 2007;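 active means CYP2C19 inhibition above a set limit at 5 µM in the primary screen, cut at about 50% in these data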;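 further: plate controls were negative control wells for no effect and 2.5 mM tranylcypromine positive control for full effect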
# Target sequence (P33261 whole entry, looked up): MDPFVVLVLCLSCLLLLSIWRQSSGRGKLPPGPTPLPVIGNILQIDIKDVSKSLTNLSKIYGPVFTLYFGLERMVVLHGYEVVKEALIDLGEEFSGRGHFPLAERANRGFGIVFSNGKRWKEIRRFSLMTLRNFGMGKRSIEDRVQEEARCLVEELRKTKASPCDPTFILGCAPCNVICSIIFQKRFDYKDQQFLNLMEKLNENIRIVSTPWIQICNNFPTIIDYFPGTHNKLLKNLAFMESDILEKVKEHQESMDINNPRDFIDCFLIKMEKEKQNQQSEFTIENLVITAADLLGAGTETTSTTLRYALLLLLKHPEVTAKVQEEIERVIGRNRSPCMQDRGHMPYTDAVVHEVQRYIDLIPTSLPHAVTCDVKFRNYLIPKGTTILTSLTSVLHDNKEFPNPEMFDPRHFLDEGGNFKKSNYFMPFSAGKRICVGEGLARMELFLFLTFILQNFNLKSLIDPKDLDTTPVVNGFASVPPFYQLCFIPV
# CYP2C9 act: human CYP2C9 activators, primary screen, biochemical, luminescence | Cytochrome P450 2C9 (Homo sapiens), P11712 | recombinant CYP2C9, luciferin-H conversion; active compounds read high; factor 1 = untreated enzyme, 0 = blocked | activation factor at 5 µM | 96,000 compounds, 1.4% hits;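 active means activation factor of 2 or more for CYP2C9 at a 5 µM dose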;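 further: 0 = sulfaphenazole-blocked wells and 1 = vehicle-only wells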
# sEH act: soluble epoxide hydrolase activators, primary screen, biochemical, human sEH; purified human sEH enzymatic activity, activator screen; Bifunctional epoxide hydrolase 2 (Homo sapiens), P34913; 91,000 compounds, 0.04% hits; activation, % at 2 µM; in the data active means activation above about 37%
# CYP2C19 act: human CYP2C19 activators, primary screen, biochemical, luminescence. 96,000 tested, under 10 active. Cytochrome P450 2C19 (Homo sapiens), P33261. recombinant CYP2C19, luciferin-H EGE luminescence; active compounds read high; 0 = fully inhibited enzyme, 1 = untreated enzyme. AID 1025, 2008. activation factor at 5 µM;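 active means activation factor of at least 2 at 5 µM in the primary screen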;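 further: 0 = wells with 2.5 mM tranylcypromine and 1 = vehicle-only wells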
# sEH inh: soluble epoxide hydrolase inhibitors, primary screen, biochemical, human sEH; recombinant human sEH enzymatic activity assay; Bifunctional epoxide hydrolase 2 (Homo sapiens), P34913; inhibition, % at 2 µM; 91,000 compounds, 0.34% hits; AID 707, 2007; in the data active means inhibition above about 80%
# * hit, by the source's call; / = no result given. In the library only some 27% were active in any assay of this set; here they are far more common.
SMILES,CYP2C9 inhib,CYP2C19 inhib,CYP2C9 act,sEH act,CYP2C19 act,sEH inh
O=C1CC(=C2c3ccccc3-c3ccccc32)C(=O)N1CCN1CCN(c2cccc(Cl)c2)CC1,/,/,/,12,/,-13
CCOc1ccc(S(=O)(=O)N(CC(=O)O)c2ccc(C)cc2)cc1,46,21,0.5,2,0.8,-2
Cc1ccc(/C=N/NC(=O)CC2N=C(Cc3ccccc3)NNC2=O)cc1 (stereo not drawn),/,/,/,10,/,-6
O=c1c2ccccc2n2nnnc2n1-c1ccccc1,-2,0,1,4,1,-3
CCOC(=O)c1sc2nc(N3CCCC3)c3c(c2c1N)CC(C)(C)OC3,7,4,0.9,1,1,2
CC(=O)Nc1cnn(Cc2ccc(Br)cc2)c1,23,66*,0.8,-5,0.3,0
Cc1cccc2c1N(CCCOc1ccc(C(C)(C)C)cc1)C(=O)C2=O,9,24,0.9,/,0.8,/
COc1ccccc1N1CC(C(=O)OCC(=O)c2ccc(F)cc2)CC1=O (stereo not drawn),-64,26,1.6,-4,0.7,5
CC1CN(C(=O)CSc2nnc(-c3ccncc3)n2-c2ccccc2)CC(C)O1 (stereo not drawn),24,76*,0.8,/,0.2,/
CN1C(=O)c2oc3ccc(Br)cc3c(=O)c2C1c1ccncc1 (stereo not drawn),44,18,0.6,/,0.8,/
CC(=O)c1c(C)[nH]c(C(=O)N2CCN(c3ncccn3)CC2)c1C,64*,96*,0.4,5,0,-4
CCOC(=O)c1[nH]c(C)c(C(=O)NC2CCCC2)c1C,35,54*,0.6,-8,0.5,7
COc1ccc(CN2CCCCC2c2cccnc2)c(OC)c1C (stereo not drawn),5,38,0.9,/,0.6,/
CCn1cc(C(=O)OCC(=O)OC2CC(C)CCC2C(C)C)c(=O)c2ccc(C)nc21 (stereo not drawn),49,75*,0.5,17,0.3,-14
COc1ccc(C(C(=O)NC2CCCC2)N2CCc3ccccc32)cc1 (stereo not drawn),2,-14,1,/,1.1,/
Cc1nc2nc(-c3ccco3)[nH]n2c(=O)c1C,12,-2,0.9,22,1,-26
CCOC(=O)c1sc(NC(=O)c2ccc(Cl)s2)cc1C,1,-3,1,-91,1,91*
CNc1c([N+](=O)[O-])cnn1-c1ccc(Cl)cc1,17,42,0.8,-16,0.6,18
Cc1cccc(N(C)C(=O)CCS(=O)(=O)c2cccc3nonc23)c1,20,94*,0.8,/,0.1,/
COc1ccc(/C=C2\CCCC(C(=O)C(F)(F)F)=C2O)cc1,82*,-14,0.2,-2,1.1,2
COc1ccc(N=c2oc3c(OC)cccc3cc2C(=O)NCc2ccco2)cc1OC,72*,50*,0.3,/,0.5,/
O=C(CCn1c(=O)sc2ccccc21)NCc1ccc2c(c1)OCO2,/,/,/,-17,/,17
O=C(CN1C(=O)c2cccc3cccc1c23)N1CCN(c2ccc(F)cc2)CC1,-119,5,2.2*,9,0.9,-10
C=CCc1c(C)nc(SC)nc1Nc1ccc(C)cc1,5,6,0.9,-3,0.9,3
CCn1c(SCC(=O)Nc2cc(F)ccc2C)nnc1-c1ccccc1O,81*,95*,0.2,5,0.1,0
CCOC(=O)c1ccc(NS(=O)(=O)c2ccc3[nH]c(=O)[nH]c3c2)cc1,75*,29,0.2,3,0.7,1
Cc1ccc(CNC(=O)C2CCCN(S(=O)(=O)c3cnc[nH]3)C2)cc1 (stereo not drawn),67*,96*,0.3,-22,0,22
